Assay results: PubChem BioAssay
Unmarked numbers belong to inactive results.

Experiment: budding yeast growth changes without added modifier – OD600, strain BY4716, 24 h, basal condition, primary screen (AID 1173)
Details: S. cerevisiae BY4716 growth, OD600, 24 h; higher = more signal, called active from +8 up or from −8 down

SMILES | z-score
CN(C)CCCCNC(=O)[C@H]1C[C@H]2C(=O)N[C@@H](CCCC[N+](C)(C)C)C(=O)N2[C@H]1c1ccc(O)cc1 | -0.0503
CCOC(=O)C1=C[C@@H](c2ccccc2)N(S(=O)(=O)c2ccc(C)cc2)[C@H]1c1ccccc1 | 0.779
C=CC[C@H](OC(=O)Nc1ccc(SC)cc1)c1ccc(OCCO)cc1 | -3.71
O=C(O)[C@H]1C[C@H]2C(=O)N[C@@H](Cc3ccccc3)C(=O)N2[C@H]1c1cccc(OCCO)c1 | -1.46
CN(C)C(=O)[C@]1(CCS(=O)(=O)c2ccccc2)N=C(c2ccc(OCCCO)cc2)O[C@@H]1c1ccccc1 | -0.265
CCOC(=O)C1=C[C@@H](C(C)(C)C)N(S(=O)(=O)c2ccc(C)cc2)[C@H]1c1ccc(C)cc1 | 1.01

Experiment: viability profiling in MM1S myeloma cells – cell-based, resazurin fluorescence, basal, 24 h, PK04 Diversity Set, profiling panel (AID 1174);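 further: MM1S multiple myeloma cell line; test concentration not given here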
Details: higher = more signal, called active from +8 up or from −8 down

SMILES | z-score
[N-]=[N+]=Nc1ccccc1C[C@]1(C(=O)NCc2ccccc2)COC(c2ccc(OCCCO)cc2)=N1 | -5.51
C=CCNC(=O)[C@H]1[C@@H]2C(=O)O[C@@H](c3ccccc3)[C@@H](c3ccccc3)N2[C@@H](c2ccc(OCCO)cc2)[C@]12C(=O)Nc1ccc(C#CCNC(N)=O)cc12 | 0.0869
CCOC(=O)C[C@H]1[C@H](OC(=O)c2ccccc2-c2ccccc2)[C@@H](NC(=O)c2ccc3ccccc3n2)c2cc(OCCCO)ccc2N1C(=O)c1ccccc1 | -0.042
C[C@@H]1ON(c2ccc(I)cc2)[C@H](c2ccc(OC(=O)OC(C)(C)C)cc2)[C@H]1C(=O)N1C(=O)OC[C@H]1Cc1ccccc1 | 1.6
CN1C(=O)[C@@H]2[C@@H](CC(COc3ccccc3)=C([C@H](O)CCc3ccccc3)[C@@H]2CO)C1=O | 0.0223
NC(=O)N1C(=O)C2C(C1=O)C1C=C(CCCO)C2C(C2CC2)N1Cc1cccc(OC(F)(F)F)c1 (configuration not stated) | -0.217
O=C(N1CCOCC1)[C@@]1(CCS(=O)(=O)c2ccccc2)N=C(c2ccc(OCCCO)cc2)O[C@H]1c1ccccc1 | -0.986
C=C(COC)C(=O)CC[C@H](OC(C)=O)c1ccc(OCCO)cc1 | -0.267
COc1ccc(C(O)C2C=CC3C(=O)N(c4ccccc4)C(=O)C3N2Nc2ccccc2)cc1 (configuration not stated) | -0.582
O=C1C2C=CC(C(O)C=Cc3ccc([N+](=O)[O-])cc3)N(Nc3ccccc3)C2C(=O)N1c1ccccc1 (configuration not stated) | -1.44
CCN(CC)c1ccc(N2CC=CC34O[C@@H]5C=CCCOC(=O)C5[C@H]3C(=O)N(CCO)[C@@H]4C2=O)cc1 (some centres not stated) | -0.281
CN1C=C(C(=O)OCCS(C)(=O)=O)C(C(=O)OCCS(C)(=O)=O)=CC(c2ccc(CO)cc2)=CC1c1cccs1 (configuration not stated) | -0.727
C=C(C)C1CCC(C(O)C2C=CC3C(=O)N(C)C(=O)C3N2Nc2cc(OC)c(OC)c(OC)c2)CC1 (configuration not stated) | -0.901
O=C1NC(=O)C2C1C=CC(C(O)c1ccccn1)N2Nc1ccc(Cl)cc1Cl (configuration not stated) | -0.837
CCCCC=C[C@@H](NC(=O)c1ccccc1)c1ccccc1 | 0.0386
C=C(C(=O)CC[C@H](OC(=O)c1ccccc1-c1ccccc1C(=O)O)c1ccccc1OCCO)C(C)C | 0.181
COCCOC(=O)N1C(=O)[C@@]2(c3cc(C#CCC(C(=O)OC)C(=O)OC)ccc31)[C@H](c1ccc(O)cc1)N1[C@H](c3ccccc3)[C@H](c3ccccc3)OC(=O)[C@H]1[C@@H]2C(=O)NC[C@H](O)c1ccccc1 | 0.6
[N-]=[N+]=NCc1ccccc1[C@@H]1OC(c2ccc(OCCCO)cc2)=N[C@]1(Cc1ccccc1N=[N+]=[N-])C(=O)NCCN1CCOCC1 | 0.0903

SMILES | z-score
CN1C(=O)C2C=CC(C(O)c3ccc(I)cc3)N(Nc3ccccc3)C2C1=O (configuration not stated) | -0.994
[N-]=[N+]=NCc1ccccc1[C@@H]1OC(c2ccc(OCCCO)cc2)=N[C@]1(Cc1ccccc1)C(=O)NCCN1CCOCC1 | 0.162
CC1(C)C(=O)C(c2ccccc2)=C2CN3C(=O)N(CCc4ccccc4)C(=O)C3(Cc3ccc(C(F)(F)F)cc3)C=C21 (configuration not stated) | -1.33
O=C1N(CCS(=O)(=O)c2ccccc2)Cc2ccccc2[C@@H]2OC(c3ccc(OCCCO)cc3)=N[C@]12CCS(=O)(=O)c1ccccc1 | 0.298
CCOC(=O)C[C@H]1[C@H](OC(=O)c2cc3ccccc3oc2=O)[C@@H](NC(=O)c2ccc3ccccc3c2)c2cc(OCCCO)ccc2N1C(=O)Cc1ccc(OC)cc1 | -0.0697
CC(C)OC(=O)CC(=O)CC(O)c1ccc([N+](=O)[O-])cc1 (configuration not stated) | -0.119
CO[C@H]1O[C@H](CO)[C@@H](OC(=O)CCc2ccccc2)[C@H](OC(=O)c2cc3ccccc3[nH]2)[C@H]1OC(=O)c1cc2ccccc2[nH]1 | -2.09
C=CCNC(=O)[C@@H]1[C@H]2C(=O)O[C@H](c3ccccc3)[C@H](c3ccccc3)N2[C@H](c2ccc(OCCO)cc2)[C@@]12C(=O)N(C(=O)OCCOC)c1ccc(C#CCCO)cc12 | 0.423
COCCOC(=O)N1C(=O)[C@@]2(c3cc(C#CCCO)ccc31)[C@H](C(=O)N1CCCCCCC1)[C@H]1C(=O)O[C@H](c3ccccc3)[C@H](c3ccccc3)N1[C@@H]2c1ccccc1OCCO | 0.413
COC(=O)[C@@]1(Cc2ccc(F)cc2)[C@H]2c3cc(C(=O)N4CCCC4)n(C)c3C[C@H]2CN1C(=O)c1ccccc1 | -0.698
COC(=O)[C@@]1(Cc2ccc(F)cc2)[C@H]2c3cc(C(=O)N(C)C)n(Cc4ccc(O)c(OC)c4)c3C[C@H]2CN1C(=O)c1ccccc1 | 0.0463
C=CCC(OC(C)=O)[C@@H]1[C@@H](N(Cc2ccc(-c3cccc(C(F)(F)F)c3)o2)C(=O)c2ccc(C)cc2)c2cc(OCCCO)ccc2N1C(=O)Cc1ccc(OC)cc1 (some centres not stated) | 0.104
CN(C)CCCCNC(=O)[C@H]1C[C@H]2C(=O)N[C@@H](CCCC[N+](C)(C)C)C(=O)N2[C@H]1c1ccc(O)cc1 | 1.4
CCOC(=O)C1=C[C@@H](c2ccccc2)N(S(=O)(=O)c2ccc(C)cc2)[C@H]1c1ccccc1 | -1.38
C=CC[C@H](OC(=O)Nc1ccc(SC)cc1)c1ccc(OCCO)cc1 | 0.819
O=C(O)[C@H]1C[C@H]2C(=O)N[C@@H](Cc3ccccc3)C(=O)N2[C@H]1c1cccc(OCCO)c1 | 0.912
CN(C)C(=O)[C@]1(CCS(=O)(=O)c2ccccc2)N=C(c2ccc(OCCCO)cc2)O[C@@H]1c1ccccc1 | -0.342
CCOC(=O)C1=C[C@@H](C(C)(C)C)N(S(=O)(=O)c2ccc(C)cc2)[C@H]1c1ccc(C)cc1 | -0.328
